Assay outcomes from PubChem.
An excerpt weighted towards active compounds, which were near 10% of everything screened.
HEK cytotox: cytotoxic compounds in HEK 293 cells. HEK 293 viability, ATP luminescence (CellTiter-Glo), 48-72 h. Potency, µM (titrated, usually from 115 µM), without a hit: at the top dose activity change, negative = cytotoxicity, usual class: inhibitors. 94,000 tested, 6.6% active. AID 1345083; further: nearly all actives have a fitted effect of over 60% in size
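HEK 293 seeded at 250 cells/well receive compound via pintool. After 48 or 72 hr at 37 degree Celsius, 5% CO2 and 95% humidity, CellTiter-Glo is dispensed and luminescence read following 10 min at room temperature.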
Luciferase inh: Photinus pyralis luciferase inhibition; 76,000 tested, 2.5% active; purified P. pyralis luciferase, luminescence, biochemical; Potency, µM (highest dose often 115 µM), hits mostly inhibitors; P08659; further: nearly all actives have a fitted effect of over 65% in size
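Cell-free enzyme assay, 10nM P. pyralis luciferase, luciferin and ATP each at 10uM. Inhibition profiled over a 6-point titration, read as luminescence.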
GPT2 inh: inhibitors of human GPT2 alanine aminotransferase | Recombinant GPT2, coupled pyruvate oxidase/HRP Amplex Red fluorescence | 100,000 tested, 0.25% active | Potency, µM (titrated, usually from 57.7 µM), inactives show at the highest dose activity change, negative = inhibition, hits mostly inhibitors; further: nearly all actives have a fitted effect of over 60% in size
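Fluorescence of coupled pyruvate oxidase/HRP/Amplex Red system (50uM Amplex, 30 min, dark) reports pyruvate formed by GPT2. Enzyme reaction: 10ng/uL GPT2, 2mM L-alanine, 250uM a-KG, 30 min room temperature, pH 7.5; 50uM AOA control.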
hNpr1 antagonist: human Npr1 receptor antagonism | P16066 | HEK293 hNpr1 GloSensor cGMP, ANP-stimulated luminescence | Potency, µM (top dose mostly 46.3 µM), inactives show at the highest dose activity change, negative = inhibition, usual class: inhibitors | 76,000 tested, 1.6% active | AID 1347048; calls by dose curve; further: nearly all actives have a fitted effect of over 60% in size
Target sequence (P16066 whole entry, looked up): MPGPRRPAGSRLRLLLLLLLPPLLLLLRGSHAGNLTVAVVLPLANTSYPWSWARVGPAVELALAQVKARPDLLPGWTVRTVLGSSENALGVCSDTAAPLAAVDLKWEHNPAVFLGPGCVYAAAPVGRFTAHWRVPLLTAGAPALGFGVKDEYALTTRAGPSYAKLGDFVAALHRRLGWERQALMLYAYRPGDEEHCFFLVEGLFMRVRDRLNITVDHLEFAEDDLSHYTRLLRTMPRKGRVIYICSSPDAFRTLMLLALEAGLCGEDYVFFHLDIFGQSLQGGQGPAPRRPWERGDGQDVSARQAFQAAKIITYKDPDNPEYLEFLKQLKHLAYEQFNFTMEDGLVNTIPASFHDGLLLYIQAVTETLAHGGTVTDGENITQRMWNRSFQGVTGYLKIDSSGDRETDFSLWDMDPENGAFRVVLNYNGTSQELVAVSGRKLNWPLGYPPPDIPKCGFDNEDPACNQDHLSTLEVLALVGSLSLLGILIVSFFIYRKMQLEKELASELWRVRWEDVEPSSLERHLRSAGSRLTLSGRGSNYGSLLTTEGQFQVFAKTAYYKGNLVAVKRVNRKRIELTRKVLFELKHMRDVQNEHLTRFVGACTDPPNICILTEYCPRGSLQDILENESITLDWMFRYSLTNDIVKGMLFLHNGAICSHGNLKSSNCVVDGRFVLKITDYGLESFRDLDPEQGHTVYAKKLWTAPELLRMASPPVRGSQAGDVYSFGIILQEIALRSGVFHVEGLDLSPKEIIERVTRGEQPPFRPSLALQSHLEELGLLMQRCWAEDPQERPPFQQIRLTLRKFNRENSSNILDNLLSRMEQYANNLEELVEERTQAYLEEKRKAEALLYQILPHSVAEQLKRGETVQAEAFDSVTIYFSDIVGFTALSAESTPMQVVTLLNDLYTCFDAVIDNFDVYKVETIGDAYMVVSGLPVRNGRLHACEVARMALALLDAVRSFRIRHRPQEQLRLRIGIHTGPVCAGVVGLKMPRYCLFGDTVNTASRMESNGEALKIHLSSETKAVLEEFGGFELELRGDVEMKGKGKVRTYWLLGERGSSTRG
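Compound pre-incubated 30 min at room temperature on GloSensor-loaded HEK293 cells stably carrying hNpr1 and the pGS-40F cGMP biosensor. Stimulation uses hNppA at 0.1 nM final; luminescence is taken at baseline and 20 min post-agonist.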
NIH3T3 tox: kills NIH 3T3 cells; 94,000 tested, 4.3% active; NIH 3T3 viability, CellTiter-Glo ATP luminescence, 48-72 h; Potency, µM (titrated, usually from 96.7 µM), inactives show top-dose activity change, negative = cytotoxicity, most hits filed as inhibitors; AID 1345082; further: nearly all actives have a fitted effect of over 55% in size
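Cytotoxicity is measured as loss of cellular ATP: NIH 3T3 cells (400/well) are exposed to compound for 48 or 72 hr at 37 °C, then CellTiter-Glo luminescence is imaged after 10 min at room temperature.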
Starred values were filed as active, the others as inactive; i = inactive; ? = inconclusive; · = not tested or not shown; [ ] = remark or other dose. Unless noted, the call rests on the fitted dose curve; in most records, active means well fitted curve in the direction sought with a large enough effect; inconclusive means small, poorly fitted or top-dose-only effect, or another doubt; inactive means no such curve, though single readings can be large; an effect the other way counts as inactive or inconclusive. On the % scale 0 is the no-effect control and ±100 the full control effect; potency means the concentration at half of the fitted maximal effect.

SMILES	HEK cytotox	Luciferase inh	GPT2 inh	hNpr1 antagonist	NIH3T3 tox
Cc1noc(C)c1-c1cc2cc(CN(C)C)oc2c(NCC(C)C)n1	71µM*	i	-13%[88.5 µM]	-13%[70.6 µM]	50µM*
O=C([C@@H]1CCCN1[S+](=O)([O-])c1cccc(C(F)(F)F)c1)N1CCC(N2CCOC2=O)CC1	-15%	·	4%	·	-14%
CC1(C)[C@H](Cc2cc(CC3CCCCC3)on2)C[C@@H]1NC(=O)c1ccco1	25µM*	i	?	?	71µM*
Fc1ccccc1-c1noc(N2CCCCC2)n1	?	1.6µM*	i	10µM*	?
Cn1ccc2c(C(=O)NCc3cccnc3)nc(-c3ccncc3)cc21	?	?	?	2%[70.6 µM]	?
CC(C)c1ccc(CC(=O)N2CCCc3ncc(C(=O)Nc4ccc5[nH]ccc5c4)cc32)cc1	35µM*	i	-16%	-6%	?
O=C(CCC1CCCN(C(CO)CO)C1)N1CCN(Cc2ccccc2)CC1 (configuration not stated)	-4%	i	-1%[11.5 µM]	4%	2%
O=C(N[C@H]1CCN2C(=O)c3cc(-c4ccc(Cl)cc4)ccc3NC(=O)[C@H]12)c1cnccn1	79µM*	i	?	0%	?
COc1ccc(OCc2nc3c(n2Cc2ccccc2)C(=O)N(CC2CC2)CCN3)cc1OC	?	i	-17%	-4%	?
CN(C)C(=O)C1CCCN(Cc2cccc(-c3cccs3)c2)C1 (configuration not stated)	100µM*	·	i	·	?
N#Cc1cccnc1-c1cccc(C(=O)NCCNC(=O)c2ccc(C(F)(F)F)cc2)c1	?	·	i	·	?
COc1ccc(-c2ccc3c(c2)C(=O)N2CC[C@H](NC(=O)CCC(=O)O)[C@H]2C(=O)N3)cc1	2%	?	3%	3%	-9%
O=C(CCc1ccccc1)N1CCCC1c1nncn1C1CCCC1 (configuration not stated)	3%	·	-25%	·	-5%
O=C1CC2(CCN(C(=O)c3ccc(C(F)(F)F)cc3)CC2)Oc2cc(Cl)ccc21	35µM*	i	i	-20%	25µM*
COC1C(=O)N(c2cccc(F)c2)C12CCN(S(=O)(=O)Cc1ccccc1)CC2 (configuration not stated)	?	i	i	-3%	-17%
COc1ccc(C(=O)N2CCC3(CC2)CC(C(C)C)=NO3)cc1	-19%[172 µM]	i	i	-7%[70.6 µM]	100µM*
COCC1CN(C)CC12CCN(C(=O)Cc1cccc(Cl)c1)CC2 (configuration not stated)	35µM*	i	i	-15%	?
O=C(O)CC1(CC(=O)N2CCN3C(=O)N(Cc4ccccc4)C(=O)[C@H]3C2)CCCC1	-15%[172 µM]	i	-20%[88.5 µM]	2%[70.6 µM]	-19%[174 µM]
O=C1CC2(CCN(C(=O)C3CCCN(C(=O)Nc4ccccc4)C3)CC2)Oc2ccccc2N1 (configuration not stated)	32µM*	·	-9%	·	?
CN(C)c1ccc(-c2ccnc(N[C@H]3CO[C@H]4[C@@H]3OC[C@H]4OC(=O)Nc3cccc(C#N)c3)n2)cc1	14µM*	i	i	?	?
COCCN1CCNc2nc(COc3ccccc3OC(F)(F)F)n(Cc3ccccc3)c2C1=O	?	i	i	-1%	?
COc1ccccc1-c1cnc(Nc2cccc(N[S+](C)(=O)[O-])c2)c2c1CCO2	40µM*	?	i	32µM*	20µM*
Cc1ccc(Nc2ccnc(N3CCC(C(=O)NCCCc4ccccc4)CC3)n2)cc1	?	·	i	·	13µM*
C=CCNC(=O)[C@@H]1Cc2cn(CC3CC3)c3cccc(c23)[C@H](CC(C)C)N1	50µM*	i	-16%[88.5 µM]	-16%[70.6 µM]	?
COc1ncc(-c2ccnc(-c3nnc(C)n3CCc3ccccc3)c2)cn1	-5%[172 µM]	i	4%[88.5 µM]	5%[70.6 µM]	100µM*
SMILES	HEK cytotox	Luciferase inh	GPT2 inh	hNpr1 antagonist	NIH3T3 tox
COc1ccc(Cn2c(C3CCN(C(=O)c4ccc(C#N)cc4)CC3)n[nH]c2=O)cc1	6%	i	-1%	-2%	?
COCCNC(=O)c1ccc(OC2CCN(C/C=C/c3ccc(F)cc3)CC2)c(Cl)c1	45µM*	i	5%	?	?
COCCNC(=O)c1ccc2oc(-c3ccnc(Cl)c3)nc2c1	?	·	0%	·	-21%
Cc1noc(C2CC3(CCN(C(=O)COc4ccccc4)CC3)CN2C)n1 (configuration not stated)	-7%	·	i	·	i
CC(C)C(=O)N1CCCC1c1nc(CCOCC2CC2)no1 (configuration not stated)	-12%	·	i	·	-11%
COc1ccccc1Cn1c(=O)c(C(=O)N2CCN(C(=O)c3ccccc3F)CC2)nc2cccnc21	-3%	·	i	·	-9%
COc1ccc(CCC(=O)N2CCC3(CC2)CC(Cc2nc(-c4cccnc4)no2)CCO3)cc1 (configuration not stated)	?	i	i	?	?
CN1CCN(c2nc3c(c(=O)[nH]2)CCN(Cc2ccccc2C(F)(F)F)CC3)CC1	79µM*	i	-8%	-2%	-30%
Cc1ccccc1NC(=O)C1CCc2nc(N3CCN(C(=O)C(C)C)CC3)sc2C1 (configuration not stated)	10µM*	i	-2%	-8%	35µM*
O=c1cc(N2CCOCC2)oc2c(-c3ccccc3O)nccc12	-23%[172 µM]	i	-1%[88.5 µM]	0%[70.6 µM]	?
COCC1CN(Cc2ccccc2C(F)(F)F)CC12CCNCC2 (configuration not stated)	?	i	i	-3%	?
O=C1CS(=O)C2(CCN(S(=O)(=O)Cc3ccccc3F)CC2)N1CC1CC1 (configuration not stated)	?	i	i	-7%	?
CN(c1ccccc1)c1ccc2nnc(-c3cc(C(=O)NCc4cccnc4)ccn3)n2n1	100µM*	i	3%[88.5 µM]	-1%[70.6 µM]	25µM*
CCCc1nnc(C[C@@H]2C[C@@H](C(C)C)[C@H](CNCc3cccnc3)C=C2C)o1	?	i	-6%[88.5 µM]	-12%[70.6 µM]	-24%[138 µM]
COc1ccc(-c2c(C(=O)NCc3ccccc3)nc3sccn23)cc1	-28%	·	-7%	·	?
